# Measured values as given in the supplement of paper PMC4022240.
# ± gives the standard deviation.
# T1: HaloTag-ATRX ADD domain (163-292)
# T1 chain: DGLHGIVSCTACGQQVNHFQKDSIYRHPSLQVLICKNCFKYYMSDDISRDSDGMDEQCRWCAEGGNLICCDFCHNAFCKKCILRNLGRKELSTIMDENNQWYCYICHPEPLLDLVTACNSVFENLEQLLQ
# Tests used:
# Assay in all cases: peptide microarray binding signal (635 nm), min-max normalized on array (fraction of array maximum); higher = stronger binding
# [1] = target: T1, HaloTag-ATRX ADD domain (163-292)
# Outline: (§1)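 Within each library, mean intensities of triplicate spots were min-max scaled to give the binding signal. The spots were histone 13-mer peptide–cellulose conjugates on nitrocellulose with a Cy3 tracer, blocked overnight at 4°C. They were then probed for 1 h at 4°C using biotin-labelled HaloTag reader fusions (10 nM to 1 μM) with streptavidin-Alexa Fluor 647 or rabbit histone antibodies (1:10,000 to 1:2,000) with anti-rabbit Alexa 647, and scanned at 635 nm for signal and 532 nm for misprints on an Axon GenePix 4000B.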
# [2] = target: HaloTag-ING2 PHD (mouse Ing2 200-280)
# Outline: as §1
# [3] = target: anti-H3K4me3 antibody ab8580
# Outline: as §1
# [4] = target: anti-H3K9me3 antibody ab8898
# Outline: as §1
# [5] = peptide region: H4 8-19, peptide modifications: H4R17me2a, binder concentration: 1:2,000 dilution
# [6] = peptide region: H4 8-19, peptide modifications: H4R17me2a, binder concentration: 1:10,000 dilution
# [7] = peptide region: H4 1-13, peptide modifications: H4S1ph, binder concentration: 1:2,000 dilution
# [8] = peptide region: H4 1-13, peptide modifications: H4S1ph, binder concentration: 1:10,000 dilution
# [9] = peptide region: H4 8-19, peptide modifications: H4K16ac H4R17me2s, binder concentration: 1:2,000 dilution
# [10] = peptide region: H4 8-19, peptide modifications: H4K8ac, binder concentration: 1:2,000 dilution
# [11] = peptide region: H4 8-19, peptide modifications: H4K8ac, binder concentration: 1:10,000 dilution
# [12] = peptide region: H4 1-13, peptide modifications: H4S1ph H4K8ac, binder concentration: 1:2,000 dilution
# [13] = peptide region: H4 1-13, peptide modifications: H4S1ph H4K8ac, binder concentration: 1:10,000 dilution
# [14] = peptide region: H4 8-19, peptide modifications: H4K16ac H4R17cit, binder concentration: 1:2,000 dilution
# [15] = peptide region: H4 8-19, peptide modifications: H4K16ac H4R17me1, binder concentration: 1:2,000 dilution
# [16] = peptide region: H4 8-19, peptide modifications: H4K16ac H4R17me2a, binder concentration: 1:2,000 dilution
# [17] = peptide region: H4 8-19, peptide modifications: H4K8ac H4K12ac H4K16ac, binder concentration: 1:2,000 dilution
# [18] = peptide region: H4 8-19, peptide modifications: H4K8ac H4K16ac, binder concentration: 1:2,000 dilution
# [19] = peptide region: H4 8-19, peptide modifications: H4K8ac H4K16ac, binder concentration: 1:10,000 dilution
# [20] = peptide region: H4 8-19, peptide modifications: H4K12ac, binder concentration: 1:2,000 dilution
# [21] = peptide region: H4 8-19, peptide modifications: H4K12ac, binder concentration: 1:10,000 dilution
# [22] = peptide region: H4 8-19, peptide modifications: H4R17me1, binder concentration: 1:2,000 dilution
# [23] = peptide region: H4 8-19, peptide modifications: H4R17me1, binder concentration: 1:10,000 dilution
binder,measurement,setting,value
KGLGKGGAKRHRK [H4 8-19 K G L G K G G A K Rme2a H R K],peptide microarray binding signal,"[1]; peptide region: H4 8-19, peptide modifications: H4R17me2a, binder concentration: 50 nM",0.00395 ± 0.00035
same,peptide microarray binding signal,"[1]; peptide region: H4 8-19, peptide modifications: H4R17me2a, binder concentration: 500 nM",0.00957 ± 0.00096
same,peptide microarray binding signal,"[2]; peptide region: H4 8-19, peptide modifications: H4R17me2a, binder concentration: 10 nM",0.00358 ± 3.8e-05
same,peptide microarray binding signal,"[2]; peptide region: H4 8-19, peptide modifications: H4R17me2a, binder concentration: 100 nM",0.0085 ± 0.00064
same,peptide microarray binding signal,[3]; [5],0.00051 ± 1.5e-05
same,peptide microarray binding signal,[3]; [6],0.000913 ± 1.6e-05
same,peptide microarray binding signal,[4]; [5],0.000483 ± 1.7e-05
same,peptide microarray binding signal,[4]; [6],0.00208 ± 0.00045
SGRGKGGKGLGKG [H4 1-13 Sph G R G K G G K G L G K G],peptide microarray binding signal,"[1]; peptide region: H4 1-13, peptide modifications: H4S1ph, binder concentration: 50 nM",0.00608 ± 0.0013
same,peptide microarray binding signal,"[1]; peptide region: H4 1-13, peptide modifications: H4S1ph, binder concentration: 500 nM",0.0121 ± 0.00045
same,peptide microarray binding signal,"[2]; peptide region: H4 1-13, peptide modifications: H4S1ph, binder concentration: 10 nM",0.00328 ± 0.00014
same,peptide microarray binding signal,"[2]; peptide region: H4 1-13, peptide modifications: H4S1ph, binder concentration: 100 nM",0.0039 ± 0.00041
same,peptide microarray binding signal,[3]; [7],0.00111 ± 0.00012
same,peptide microarray binding signal,[3]; [8],0.00131 ± 2.6e-05
same,peptide microarray binding signal,[4]; [7],0.000362 ± 6.3e-06
same,peptide microarray binding signal,[4]; [8],0.00075 ± 7.9e-06
KGLGKGGAKRHRK [H4 8-19 K G L G K G G A Kac Rme2s H R K],peptide microarray binding signal,"[1]; peptide region: H4 8-19, peptide modifications: H4K16ac H4R17me2s, binder concentration: 500 nM",0.000286 ± 1.8e-05
same,peptide microarray binding signal,"[2]; peptide region: H4 8-19, peptide modifications: H4K16ac H4R17me2s, binder concentration: 100 nM",0.000283 ± 5.7e-06
same,peptide microarray binding signal,[3]; [9],5.66e-05
same,peptide microarray binding signal,[4]; [9],1.51e-05 ± 1.7e-07
KGLGKGGAKRHRK [H4 8-19 Kac G L G K G G A K R H R K],peptide microarray binding signal,"[1]; peptide region: H4 8-19, peptide modifications: H4K8ac, binder concentration: 50 nM",0.00652 ± 0.00063
same,peptide microarray binding signal,"[1]; peptide region: H4 8-19, peptide modifications: H4K8ac, binder concentration: 500 nM",0.0191 ± 0.0048
same,peptide microarray binding signal,"[2]; peptide region: H4 8-19, peptide modifications: H4K8ac, binder concentration: 10 nM",0.004 ± 0.00025
same,peptide microarray binding signal,"[2]; peptide region: H4 8-19, peptide modifications: H4K8ac, binder concentration: 100 nM",0.0126 ± 0.0039
same,peptide microarray binding signal,[3]; [10],0.000849 ± 0.00016
same,peptide microarray binding signal,[3]; [11],0.001712 ± 1.6e-05
same,peptide microarray binding signal,[4]; [10],0.000876 ± 7e-05
same,peptide microarray binding signal,[4]; [11],0.00121 ± 2.4e-05
SGRGKGGKGLGKG [H4 1-13 Sph G R G K G G Kac G L G K G],peptide microarray binding signal,"[1]; peptide region: H4 1-13, peptide modifications: H4S1ph H4K8ac, binder concentration: 50 nM",0.00445 ± 0.00043
same,peptide microarray binding signal,"[1]; peptide region: H4 1-13, peptide modifications: H4S1ph H4K8ac, binder concentration: 500 nM",0.0149 ± 0.0018
same,peptide microarray binding signal,"[2]; peptide region: H4 1-13, peptide modifications: H4S1ph H4K8ac, binder concentration: 10 nM",0.00251 ± 3.8e-05
same,peptide microarray binding signal,"[2]; peptide region: H4 1-13, peptide modifications: H4S1ph H4K8ac, binder concentration: 100 nM",0.00503 ± 0.00084
same,peptide microarray binding signal,[3]; [12],0.000359 ± 1.8e-05
same,peptide microarray binding signal,[3]; [13],0.000742 ± 1.3e-05
same,peptide microarray binding signal,[4]; [12],0.000332 ± 6.7e-06
same,peptide microarray binding signal,[4]; [13],0.000577 ± 6.2e-06
KGLGKGGAKRHRK [H4 8-19 K G L G K G G A Kac Rcit H R K],peptide microarray binding signal,"[1]; peptide region: H4 8-19, peptide modifications: H4K16ac H4R17cit, binder concentration: 500 nM",0.000476 ± 1.3e-05
same,peptide microarray binding signal,"[2]; peptide region: H4 8-19, peptide modifications: H4K16ac H4R17cit, binder concentration: 100 nM",7.09e-05 ± 1.5e-06
same,peptide microarray binding signal,[3]; [14],3.78e-05 ± 4.3e-07
same,peptide microarray binding signal,[4]; [14],0
KGLGKGGAKRHRK [H4 8-19 K G L G K G G A Kac Rme H R K],peptide microarray binding signal,"[1]; peptide region: H4 8-19, peptide modifications: H4K16ac H4R17me1, binder concentration: 500 nM",0.000143 ± 2.7e-06
same,peptide microarray binding signal,"[2]; peptide region: H4 8-19, peptide modifications: H4K16ac H4R17me1, binder concentration: 100 nM",0.000425 ± 4.9e-06
same,peptide microarray binding signal,[3]; [15],7.55e-05 ± 8.5e-07
same,peptide microarray binding signal,[4]; [15],3.02e-05 ± 3.4e-07
KGLGKGGAKRHRK [H4 8-19 K G L G K G G A Kac Rme2a H R K],peptide microarray binding signal,"[1]; peptide region: H4 8-19, peptide modifications: H4K16ac H4R17me2a, binder concentration: 500 nM",0
same,peptide microarray binding signal,"[2]; peptide region: H4 8-19, peptide modifications: H4K16ac H4R17me2a, binder concentration: 100 nM",0.000283
same,peptide microarray binding signal,[3]; [16],1.89e-05 ± 2.2e-07
same,peptide microarray binding signal,[4]; [16],1.51e-05 ± 1.7e-07
KGLGKGGAKRHRK [H4 8-19 Kac G L G Kac G G A Kac R H R K],peptide microarray binding signal,"[1]; peptide region: H4 8-19, peptide modifications: H4K8ac H4K12ac H4K16ac, binder concentration: 500 nM",0.000476 ± 4.9e-06
same,peptide microarray binding signal,"[2]; peptide region: H4 8-19, peptide modifications: H4K8ac H4K12ac H4K16ac, binder concentration: 100 nM",7.09e-05 ± 1.5e-06
same,peptide microarray binding signal,[3]; [17],1.89e-05 ± 2.2e-07
same,peptide microarray binding signal,[4]; [17],3.02e-05 ± 3.4e-07
KGLGKGGAKRHRK [H4 8-19 Kac G L G K G G A Kac R H R K],peptide microarray binding signal,"[1]; peptide region: H4 8-19, peptide modifications: H4K8ac H4K16ac, binder concentration: 50 nM",0.000439 ± 1.5e-05
same,peptide microarray binding signal,"[1]; peptide region: H4 8-19, peptide modifications: H4K8ac H4K16ac, binder concentration: 500 nM",9.52e-05 ± 1e-06
same,peptide microarray binding signal,"[2]; peptide region: H4 8-19, peptide modifications: H4K8ac H4K16ac, binder concentration: 10 nM",0.0043 ± 0.0012
same,peptide microarray binding signal,"[2]; peptide region: H4 8-19, peptide modifications: H4K8ac H4K16ac, binder concentration: 100 nM",0.000283
same,peptide microarray binding signal,[3]; [18],0.000113
same,peptide microarray binding signal,[3]; [19],0.00143 ± 0.00034
same,peptide microarray binding signal,[4]; [18],4.53e-05
same,peptide microarray binding signal,[4]; [19],5.77e-05 ± 6.6e-07
KGLGKGGAKRHRK [H4 8-19 K G L G Kac G G A K R H R K],peptide microarray binding signal,"[1]; peptide region: H4 8-19, peptide modifications: H4K12ac, binder concentration: 50 nM",0.00743 ± 0.00047
same,peptide microarray binding signal,"[1]; peptide region: H4 8-19, peptide modifications: H4K12ac, binder concentration: 500 nM",0.0289 ± 0.0017
same,peptide microarray binding signal,"[2]; peptide region: H4 8-19, peptide modifications: H4K12ac, binder concentration: 10 nM",0.00352 ± 0.00036
same,peptide microarray binding signal,"[2]; peptide region: H4 8-19, peptide modifications: H4K12ac, binder concentration: 100 nM",0.0073 ± 0.00023
same,peptide microarray binding signal,[3]; [20],0.000189 ± 2e-06
same,peptide microarray binding signal,[3]; [21],0.00302 ± 6.8e-05
same,peptide microarray binding signal,[4]; [20],0.0031 ± 4e-05
same,peptide microarray binding signal,[4]; [21],0.00283 ± 0.00018
KGLGKGGAKRHRK [H4 8-19 K G L G K G G A K Rme H R K],peptide microarray binding signal,"[1]; peptide region: H4 8-19, peptide modifications: H4R17me1, binder concentration: 50 nM",0.00987 ± 0.0027
same,peptide microarray binding signal,"[1]; peptide region: H4 8-19, peptide modifications: H4R17me1, binder concentration: 500 nM",0.016 ± 0.0014
same,peptide microarray binding signal,"[2]; peptide region: H4 8-19, peptide modifications: H4R17me1, binder concentration: 10 nM",0.00352 ± 6.8e-05
same,peptide microarray binding signal,"[2]; peptide region: H4 8-19, peptide modifications: H4R17me1, binder concentration: 100 nM",0.00865 ± 0.00034
same,peptide microarray binding signal,[3]; [22],0.00119 ± 0.0002
same,peptide microarray binding signal,[3]; [23],0.00148 ± 8e-05
same,peptide microarray binding signal,[4]; [22],0.00112 ± 4.3e-05
same,peptide microarray binding signal,[4]; [23],0.00138 ± 1.4e-05
